GPR151 ag – activators of human GPR151, primary screen, cell-based, PathHunter beta-arrestin, luminescence; PathHunter beta-arrestin GPR151 cells; activation, % at 11.2 µM; 1% of 650,000 active; AID 1508602, 2020; in the data active means activation above about 4.9%;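 further: 0% = median of compound wells and 100% = cells with positive control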
TEAD-YAP inh – TEAD-YAP interaction inhibition, primary screen, TEAD-YAP interaction inhibitor project, luminescence, HEK-TIYL cells; TEAD-Gal4/YAP UAS-luciferase luminescence; 1.4% of 640,000 active; inhibition, % at 9.12 µM; AID 1259422, 2018; in the data active means inhibition above about 32%;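 further: 0% = median of test compound wells and 100% = reference inhibitor wells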
MITF primary – MITF inhibitors, primary screen, biochemical, AlphaScreen, human | AlphaScreen MITF homodimerization, bead proximity signal | Microphthalmia-associated transcription factor (Homo sapiens), O75030 | 0.91% of 650,000 active | inhibition, % at 2.6 µM; in the data active means inhibition above about 50%;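 further: 0% = vehicle wells with protein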
FBW7 activator – FBW7 E3 ligase activators, primary screen, biochemical, AlphaScreen, human | F-box/WD repeat-containing protein 7 (Homo sapiens), Q969H0 | AlphaScreen FBW7–phospho-cyclin E peptide binding, activator screen | normalized activity (activation), % at 26.1 µM | 0.13% of 650,000 active; in the data active means normalized activity above about 1.9%;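 further: purified mutant Fbw7 with reduced substrate affinity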
Target sequence (Q969H0 whole entry, looked up): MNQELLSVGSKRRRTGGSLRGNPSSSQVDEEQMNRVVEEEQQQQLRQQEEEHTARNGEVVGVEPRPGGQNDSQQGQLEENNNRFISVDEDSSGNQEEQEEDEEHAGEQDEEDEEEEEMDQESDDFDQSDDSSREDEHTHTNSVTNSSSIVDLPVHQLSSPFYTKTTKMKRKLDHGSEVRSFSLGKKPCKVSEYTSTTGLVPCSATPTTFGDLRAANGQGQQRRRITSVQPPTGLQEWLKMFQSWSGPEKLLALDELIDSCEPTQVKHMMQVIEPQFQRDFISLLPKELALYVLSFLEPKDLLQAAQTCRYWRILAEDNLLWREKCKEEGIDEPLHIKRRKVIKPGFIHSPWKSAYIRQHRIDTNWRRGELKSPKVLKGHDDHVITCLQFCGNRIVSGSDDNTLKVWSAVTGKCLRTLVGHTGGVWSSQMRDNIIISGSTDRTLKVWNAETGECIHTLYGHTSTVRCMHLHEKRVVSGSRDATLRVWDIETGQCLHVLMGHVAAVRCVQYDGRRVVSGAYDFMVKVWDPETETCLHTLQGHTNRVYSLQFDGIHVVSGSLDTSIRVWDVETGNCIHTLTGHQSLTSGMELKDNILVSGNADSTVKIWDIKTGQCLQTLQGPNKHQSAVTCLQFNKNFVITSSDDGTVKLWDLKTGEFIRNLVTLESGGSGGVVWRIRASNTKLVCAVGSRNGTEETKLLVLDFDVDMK
Starred values were filed as active, the others as inactive; . = no result shown. Only some compounds are listed: those with a hit (about 3.5% of all), similar ones and a draw of the others.

SMILES	GPR151 ag	TEAD-YAP inh	MITF primary	FBW7 activator
CC(C)(C)C1CCc2c(sc3nc(NN)nc(NN)c23)C1 (configuration not stated)	-0.2	-0.9	11.7	0.8
CCOc1cc(C(=O)Nc2ccc(-c3ccn[nH]3)cc2)cc(OCC)c1OCC	-1.1	50.6*	11.7	0.5
O=C(c1cc(F)c(F)cc1F)N1CCN2C(=O)[C@@H]3CCCN3C(=O)[C@H]2C1	-0.1	-5.5	-1.7	0.0
C(=N\Nc1cccc2cccnc12)/c1ccccn1	-3.3	24.1	38.2	0.0
COc1ccc(NC2=CC(=O)CC(c3ccccc3)C2)c(OC)c1 (configuration not stated)	0.1	48.0*	16.4	0.5
C(=N\Nc1ccc2ccccc2n1)/c1cccnc1	-6.2	75.1*	3.3	0.0
CC(Nc1ncnc2ccccc12)c1ccccc1 (configuration not stated)	0.6	56.0*	2.1	-0.3
COc1ccc(C(C)C)cc1-c1cnc2ccc(NCCc3ccccn3)nn12	-0.5	-0.9	-16.8	-0.5
CSc1nc2nc(C)cc(C)n2n1	0.0	-3.5	6.3	0.1
C(=N\Nc1ccc2ccccc2n1)/c1ccc2c(c1)OCCO2	-1.5	79.9*	2.7	-0.1
CC(C)(C)c1cc(CC(=O)O)c2c(c1)C(C)(C)CC2	-1.9	47.9*	7.3	0.7
COc1cc(CC(=O)OCC(=O)c2ccc(Br)cc2)cc(OC)c1OC	0.7	59.2*	1.0	0.0
COc1ccccc1C(=O)Nc1c(C(=O)Nc2ccccc2)oc2ccccc12	-0.6	-8.1	0.0	0.0
C=CCn1c(N2CCc3ccccc3C2)cc(=O)n(C)c1=O	-2.0	-1.1	-0.8	0.3
O=C(NCCc1ccccc1)c1ccccc1Cl	-4.4	33.3*	3.2	-0.1
Cc1ccc2nc(-c3ccc(OC(=O)c4cccc(I)c4)cc3)sc2c1	-1.8	84.4*	-4.5	-0.2
Cc1ccc(F)c(CN2CCN3C(=O)[C@@H]4CCCN4C(=O)[C@H]3C2)c1	-1.3	-0.7	16.1	0.9
COc1ccc(N2C(SC)=NC(=Nc3ccc(C)cc3)C23CCC(C(C)(C)C)CC3)cc1 (configuration not stated)	-0.2	2.3	12.6	0.0
O=C(Nc1ccc(N2CCCCC2)cc1)c1ccc(Cl)c([N+](=O)[O-])c1	-0.6	42.8*	6.3	-0.2
CCOc1cc(C(Nc2cc(C)ccn2)c2ccc3cccnc3c2O)ccc1OCc1ccccc1 (configuration not stated)	-0.1	80.3*	7.1	-0.1
CCOC(=O)c1ccc(-c2ccc(C3Nc4ccccc4-c4nnc(SCC)nc4O3)o2)cc1 (configuration not stated)	-3.9	-79.1	1.5	0.0
O=c1c(Oc2ccc(Cl)cc2)coc2cc(O)ccc12	1.6	-4.4	12.1	0.1
CC(=O)N[C@@H](CC(C)C)C(=O)N1CCC(C2(CCc3ccccc3)NC(=O)NC2=O)CC1 (some centres not stated)	0.9	-2.6	2.5	-0.2
CCOc1ccccc1Nc1ncnc2sc(C)c(C)c12	1.3	-1.1	2.1	0.0
O=C(CCC/C=C\C[C@@H]1[C@@H](/C=C/[C@@H](O)CCc2ccccc2)[C@H](O)C[C@@H]1O)NC(CO)CO	1.0	.	-17.5	.
SMILES	GPR151 ag	TEAD-YAP inh	MITF primary	FBW7 activator
NC(=O)c1ccc(N2CCN(S(=O)(=O)c3ccc4ccccc4c3)CC2)c([N+](=O)[O-])c1	2.8	45.2*	3.5	-0.2
O=C(CN1CCOCC1)Nc1sc2c(c1C(=O)c1ccccc1)CCCC2	0.2	7.4	-7.8	-0.1
COc1ccc(N2CCN(Cc3nnnn3Cc3ccco3)CC2)cc1	-1.4	-27.5	-6.9	0.7
COc1cc2c(cc1O)CC[C@@H]1[C@@H]2CC[C@]2(C)[C@@H](O)CC[C@@H]12	-1.4	53.1*	16.5	0.1
COc1cc2nc(Nc3nc4ccccc4n3C)nc(Nc3cc(OC)c(OC)c(OC)c3)c2cc1OC	2.1	27.6	-8.6	-0.2
COc1cc(/C=N/NC(=O)CCN2CCN(C)CC2)cc(OC)c1O	-0.2	-1.1	51.4*	-0.1
COc1ccc(C)cc1S(=O)(=O)N1CCCC(C(N)=O)C1 (configuration not stated)	0.1	1.2	6.3	0.0
CC1=C(C(=O)OC(C)C)C(c2cccs2)C2=C(CC(c3ccccc3)CC2=O)N1 (configuration not stated)	-2.1	41.8*	-22.9	0.4
COc1cc(NC(=O)c2cccc(-n3cc(Nc4nnnn4-c4ccccc4)cn3)c2)ccc1N1CCOCC1	-1.2	31.9*	1.8	0.0

Screening results deposited in PubChem BioAssay by The Scripps Research Institute Molecular Screening Center.
